The nature of experiment [1]: qHTS assay to identify small molecule agonists of the RXR signaling pathway - cell viability counter screen (AID 1159529). Further: series mostly up to about 77 µM; nearly all actives have a fitted effect of over 50% in size. Summed up:
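CellTiter-Glo luminescence gave viability in the wells also read for beta-lactamase. Cells (RXR-alpha-UAS-bla HEK 293T, 2% charcoal-stripped FBS medium) had 5 hr plating, then 16 hr compound exposure at 37 C; tetraoctyl ammonium bromide served as positive control.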
(In general: Quantitative high-throughput screening tests each substance at several concentrations.)

Experiment [2] in a line: qHTS assay to identify small molecule antagonists of the retinoid acid receptor (RAR) signaling pathway - cell viability counter screen (AID 1159551). Further: nearly all actives have a fitted effect of over 35% in size. Summed up:
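C3RL4 cells were seeded overnight at 37 C, then treated with compounds plus 1 uM (final) retinol for 6 h at 37 C. Viability was read as ATP by CellTiter-Glo luminescence after 30 min at room temperature.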

The nature of experiment [3]: qHTS assay to identify small molecule antagonists of the retinoic acid receptor (RAR) signaling pathway (AID 1159552; further: nearly all actives have a fitted effect of over 50% in size). Put shortly:
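Luminescent RARE reporter read-out in C3RL4 cells: 6 hr co-treatment at 37 C of test compounds with retinol at 1 uM final. Cells plated overnight beforehand; luciferase reagent incubated 30 min at room temperature before reading.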

Experiment [4] can be described thus: qHTS assay to identify small molecule agonists of the retinoic acid receptor (RAR) signaling pathway (AID 1159553). Summed up: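 C3RL4 cells carrying a RARE luciferase reporter were plated overnight at 37 C, then exposed to compounds in DMSO for 6 hr at 37 C and 5% CO2. Luminescence was read 30 min after luciferase reagent addition at room temperature.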
Experiment [5] can be described thus: qHTS assay to identify small molecule antagonists of the estrogen related receptor (ERR) signaling pathway from Tox21 library - cell viability counter screen (AID 1224834). Further: nearly all actives have a fitted effect of over 30% in size. Further: potency means the concentration at half of the fitted maximal effect. Summed up:
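ERR reporter cells were plated 6 h before compound addition, then exposed to test compounds in DMSO for 17.5 h at 37 C. Viability was read as CellTiter-Fluor fluorescence after a 30-minute incubation at 37 C.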

Experiment [6] has as its target Luciferin 4-monooxygenase (Photinus pyralis) (UniProt P08659). Nature of the experiment: qHTS assay to identify small molecule inhibitors of firefly luciferase (AID 1224835). Further: series mostly up to about 120 µM; nearly all actives have a fitted effect of over 25% in size. Put shortly: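 Inhibition of purified Photinus luciferase is measured by luminescence. Substrate levels (D-luciferin, ATP) sit at their KM values. Each compound is tested in a concentration series.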

Experiment [7] can be described thus: qHTS assay to identify small molecule agonists of the constitutive androstane receptor (CAR) signaling pathway - cell viability counter screen (AID 1224836). Further: series mostly up to about 92 µM; nearly all actives have a fitted effect of over 45% in size. Put shortly:
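Cell viability multiplexed with the CAR agonist screen: CellTiter-Fluor fluorescence after 23 hr at 37 C. HepG2-CYP2B6-hCAR cells got compounds at 15 concentrations with PK11195 at 0.75 uM final.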

Experiment [8] can be described thus: qHTS assay to identify small molecule antagonists of the constitutive androstane receptor (CAR) signaling pathway - cell viability counter screen (AID 1224837). Further: series mostly up to about 92 µM; nearly all actives have a fitted effect of over 45% in size. Summed up: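 HepG2 cells stably expressing hCAR and a CYP2B6-2.2kb reporter were plated and pre-incubated 4 hr at 37 C/5% CO2, then given compounds at 15 concentrations plus 50 nM CITCO (final). After 23 hr, viability was read by CellTiter-Fluor fluorescence.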

Experiment [9] is described as follows: qHTS assay to identify small molecule antagonists of the estrogen related receptor signaling pathway with the pleiotropic PPARgamma coactivator (PGC) from Tox21 10K library - cell viability counter screen (AID 1224840; active means well fitted cell-killing curve with a large enough effect in the repeat runs, not every such curve was filed as active; further: nearly all actives have a fitted effect of over 40% in size). Summed up: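 PGC/ERR cells were seeded at 2,000 cells/well and left 6 hours at 37 C/5% CO2 before pin-tool addition of compounds in DMSO. After 17.5 hours at 37 C, CellTiter-Fluor was added and fluorescence read 30 minutes later.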

Experiment [10] addresses Nuclear receptor subfamily 1 group I member 3 (Homo sapiens) (UniProt Q14994). Kind of experiment: qHTS assay to identify small molecule antagonists of the constitutive androstane receptor (CAR) signaling pathway (AID 1224838). Further: nearly all actives have a fitted effect of over 40% in size. Summed up:
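HepG2 cells stably co-transfected with hCAR and a CYP2B6-2.2kb luciferase reporter were seeded 4 h before compound addition at 15 concentrations. Cells were stimulated with 50 nM CITCO (final) for 24 h at 37 C; luciferase luminescence was then read.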

Experiment [11] shares this target. Kind of experiment: qHTS assay to identify small molecule agonists of the constitutive androstane receptor (CAR) signaling pathway (AID 1224839).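 Further: HepG2 cells stably carrying human CAR and a CYP2B6 luciferase reporter; series mostly up to about 92 µM; nearly all actives have a fitted effect of over 15% in size.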 Put shortly:
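Luminescent ONE-Glo read-out after 24 hr, 37 C exposure of double-stable HepG2-CYP2B6-hCAR reporter cells to a 15-point compound series, in the presence of 0.75 uM PK11195 (final).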

Experiment [12] concerns the target Thyrotropin receptor (Homo sapiens) (UniProt P16473). Kind of experiment: qHTS assay to identify small molecule agonists of the thyroid stimulating hormone receptor (TSHR) signaling pathway (AID 1224843; calls by dose curve; further: nearly all actives have a fitted effect of over 45% in size). Put shortly: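 HEK293 cells stably bearing the thyrotropin receptor were plated at 800 cells/well and challenged with compound (30 min, RT). Accumulated cAMP was quantified via cAMP-d2 competing for cryptate-tagged antibody.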

The nature of experiment [13]: qHTS assay to identify small molecule antagonists of the estrogen related receptor signaling pathway with the pleiotropic PPARgamma coactivator (PGC) from Tox21 10K library (AID 1224841; call rule not given here; further: series mostly up to about 92 µM; actives are mostly falling curves and most rising ones were filed inactive; nearly all actives have a fitted effect of over 50% in size). Put shortly:
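PGC/ERR reporter cells were seeded at 2,000 cells/well and held 6 hours at 37 C/5% CO2 before pin-tool addition of compounds in DMSO. After 18 hours at 37 C, One-Glo was added and luminescence read after 30 minutes at room temperature.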

A short description of experiment [14]: qHTS assay to identify small molecule agonists of the estrogen related receptor signaling pathway with the pleiotropic PPARgamma coactivator (PGC) from Tox21 10K library (AID 1224842). Further: nearly all actives have a fitted effect of over 15% in size. Put shortly:
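Luminescence from One-Glo (30 min, room temperature) measured after PGC/ERR cells had 18 h at 37 C with pinned compound (23 nL in DMSO). Cells had been seeded at 2,000 per well and pre-incubated 6 h.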

Inconclusive results are not listed. A number with no mark means an inactive call. Calls of active or inactive are those of the source. Unless noted, the call rests on the fitted dose curve; in most records, active means well fitted curve in the direction sought with a large enough effect in the repeat runs; inconclusive means weak or mixed curves; inactive means no such curve, though single readings can be large; an effect the other way counts as inactive or inconclusive.

Sequence of Luciferin 4-monooxygenase (Photinus pyralis) (P08659 whole entry, looked up): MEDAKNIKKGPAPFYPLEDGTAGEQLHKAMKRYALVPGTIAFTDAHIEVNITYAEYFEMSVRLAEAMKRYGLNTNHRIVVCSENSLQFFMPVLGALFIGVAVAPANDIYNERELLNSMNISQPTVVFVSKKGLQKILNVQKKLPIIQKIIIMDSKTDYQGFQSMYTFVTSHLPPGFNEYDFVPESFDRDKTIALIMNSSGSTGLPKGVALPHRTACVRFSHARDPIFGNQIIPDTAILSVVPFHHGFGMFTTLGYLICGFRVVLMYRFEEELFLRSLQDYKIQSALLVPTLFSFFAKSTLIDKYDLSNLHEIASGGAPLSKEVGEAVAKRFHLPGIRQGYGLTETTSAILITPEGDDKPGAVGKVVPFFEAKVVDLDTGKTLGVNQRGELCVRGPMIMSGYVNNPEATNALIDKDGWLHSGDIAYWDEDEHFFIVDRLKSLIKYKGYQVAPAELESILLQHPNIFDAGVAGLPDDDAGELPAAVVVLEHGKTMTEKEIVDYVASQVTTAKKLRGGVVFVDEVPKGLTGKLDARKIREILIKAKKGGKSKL
Sequence of Nuclear receptor subfamily 1 group I member 3 (Homo sapiens) (Q14994 whole entry, looked up): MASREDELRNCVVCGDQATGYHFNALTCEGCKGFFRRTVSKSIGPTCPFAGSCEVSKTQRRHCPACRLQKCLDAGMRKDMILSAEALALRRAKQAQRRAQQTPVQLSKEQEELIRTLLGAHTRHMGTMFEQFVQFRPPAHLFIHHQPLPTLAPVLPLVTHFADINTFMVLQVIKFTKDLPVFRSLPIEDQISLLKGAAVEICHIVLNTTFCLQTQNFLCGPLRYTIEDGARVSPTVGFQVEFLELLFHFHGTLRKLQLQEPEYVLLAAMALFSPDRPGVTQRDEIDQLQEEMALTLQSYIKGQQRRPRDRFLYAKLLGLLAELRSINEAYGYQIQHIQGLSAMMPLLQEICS
Sequence of Thyrotropin receptor (Homo sapiens) (P16473 whole entry, looked up): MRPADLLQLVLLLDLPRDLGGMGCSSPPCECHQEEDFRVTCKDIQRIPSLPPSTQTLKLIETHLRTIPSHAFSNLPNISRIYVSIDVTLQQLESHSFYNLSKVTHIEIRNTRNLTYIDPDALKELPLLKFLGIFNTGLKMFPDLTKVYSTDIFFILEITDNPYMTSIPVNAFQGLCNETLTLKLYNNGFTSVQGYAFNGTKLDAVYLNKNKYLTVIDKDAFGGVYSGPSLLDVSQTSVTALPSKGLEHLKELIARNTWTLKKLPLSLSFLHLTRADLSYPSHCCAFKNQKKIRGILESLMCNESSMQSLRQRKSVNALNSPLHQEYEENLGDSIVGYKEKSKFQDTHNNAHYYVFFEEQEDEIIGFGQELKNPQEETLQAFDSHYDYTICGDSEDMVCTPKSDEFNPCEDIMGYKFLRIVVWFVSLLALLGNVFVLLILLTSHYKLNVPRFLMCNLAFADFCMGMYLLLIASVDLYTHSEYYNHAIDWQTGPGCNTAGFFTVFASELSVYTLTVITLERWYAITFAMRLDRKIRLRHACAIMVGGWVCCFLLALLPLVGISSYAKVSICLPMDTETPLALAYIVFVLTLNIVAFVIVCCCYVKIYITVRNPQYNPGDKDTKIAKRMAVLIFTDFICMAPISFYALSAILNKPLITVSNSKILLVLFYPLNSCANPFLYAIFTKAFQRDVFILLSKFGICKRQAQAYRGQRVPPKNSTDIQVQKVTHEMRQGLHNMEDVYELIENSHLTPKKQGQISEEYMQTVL

Turning to `O=C1OC(=O)C2C3C=CC(C3)C12` (configuration not stated), the Potency entry in experiment [1], in [2], in [3], in experiment [4], in experiment [5] and in experiment [6] was “inactive” in each case. In addition, the Potency result in experiment [7], in experiment [8] and in [9] was “inactive” in each case.
On to `CC(C)(C)Cl`, for which the Potency entry in experiment [1], in experiment [2], in experiment [3], in experiment [4], in experiment [5] and in [6] was “inactive” throughout. The Potency result in experiment [7], in experiment [8], in experiment [10], in experiment [11], in experiment [9] and in experiment [12] was “inactive” each time.
For the molecule `COc1cc(Cl)c(OC)cc1N`, the Potency entry in experiment [1], in experiment [2], in [3], in experiment [4], in experiment [5] and in experiment [6] was “inactive” each time. For the same molecule, the Potency entry in [7], in experiment [8] and in experiment [9] was “inactive” throughout.
With `CCOCC(O)COc1ccc(NC(=O)CC[S+](C)C)cc1` (configuration not stated), the Potency result in experiment [1], in experiment [2], in experiment [3], in experiment [4], in experiment [5] and in [6] was “inactive” throughout. Also, the Potency entry in experiment [7], in [8], in experiment [10], in experiment [9] and in experiment [12] was “inactive” each time.
For `CCCCCCCCCCCc1ccccc1`, the Potency entry in experiment [1], in experiment [2], in experiment [3], in [4], in [5] and in experiment [6] was “inactive” throughout. The Potency result in [7], in experiment [8], in [11], in [9] and in [12] was “inactive” in each case.
For the molecule `COCCCN1CCC(NC(=O)c2cc(Cl)c(N)c3c2OCC3)CC1`, the Potency entry in experiment [1], in experiment [2], in [3], in experiment [4], in [5] and in experiment [6] was “inactive” throughout. In addition, the Potency entry in experiment [7], in [10], in experiment [9], in experiment [13], in experiment [14] and in experiment [12] was “inactive” each time.
As for `CC1OC(=O)C(C)OC1=O` (configuration not stated), the Potency result in experiment [1], in experiment [2], in experiment [3], in experiment [4], in [5] and in experiment [6] was “inactive” each time. For the same molecule, the Potency result in [7], in experiment [10], in [9] and in [12] was “inactive” each time.
Take `C=CCOc1ccccc1OCC(O)CNC(C)C` (configuration not stated): the Potency result in experiment [1], in experiment [2], in experiment [3], in experiment [4], in experiment [5] and in [6] was “inactive” throughout. Also, the Potency entry in experiment [7], in [10], in experiment [9] and in [13] was “inactive” each time.
Regarding `O=C1c2ccccc2S(=O)(=O)N1CCCCN1CCN(c2ncccn2)CC1`, the Potency result in [1], in [2], in experiment [3], in [4], in [5] and in [6] was “inactive” throughout. For the same molecule, the Potency result in experiment [7], in experiment [8], in experiment [10], in experiment [11], in [9] and in experiment [12] was “inactive” throughout.
Regarding `COc1cc2nc(N3CCN(C(=O)C4COc5ccccc5O4)CC3)nc(N)c2cc1OC` (configuration not stated), the Potency result in experiment [1], in [2], in [3], in experiment [4], in [6] and in experiment [7] was “inactive” throughout. For the same molecule, the Potency result in experiment [8], in experiment [10], in [11] and in experiment [12] was “inactive” each time. Also, the Potency in [5] was 29.8 µM (active).

The values are drawn from PubChem BioAssay (Tox21).
